The panel holds about 79,000 compounds, 15% with a hit somewhere; the sample as a whole holds those more often. Activity calls are given as the source filed them. Rule as the data show it: active = growth inhibition above about 70%; inactive = the rest.
Columns and labels:
[1] = NCI Yeast Anticancer Drug Screen. Data for the rad52 strain (AID 147);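 also: 0% = growth of vehicle-treated control cultures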; conditions: S. cerevisiae rad52 mutant growth inhibition, hits give high values
Method in brief: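 Compounds are applied to a genetically defined yeast strain lacking normal DNA damage repair, and inhibition of growth is expressed relative to cultures given vehicle only.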

[2] = NCI Yeast Anticancer Drug Screen. Data for the wt1 strain (AID 149);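 also: 0% = growth of vehicle-treated wt1 cultures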; conditions: S. cerevisiae wt1 strain (SPY 50644) growth inhibition, hits give high values
Method in brief: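 wt1 strain grown with compound or vehicle; inhibition taken from the growth difference.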

[3] = NCI Yeast Anticancer Drug Screen. Data for the rad50EPP+ strain (AID 151);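 also: 0% = growth of vehicle-treated control cultures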; conditions: S. cerevisiae rad50 mutant strain, hits give high values
Method in brief: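 Compounds were applied to the rad50EPP+ yeast strain, which bears a defined DNA repair alteration, and growth inhibition was determined relative to vehicle-treated cultures.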

[4] = NCI Yeast Anticancer Drug Screen. Data for the mgt1 strain (AID 153); conditions: S. cerevisiae mgt1 mutant growth inhibition, hits give high values
Method in brief: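 Strain: mgt1 yeast, one of a set carrying defined DNA damage repair or cell cycle control alterations. Compound-treated growth compared with vehicle.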

[5] = NCI Yeast Anticancer Drug Screen. Data for the rad50 strain (AID 155);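 also: 0% = growth of vehicle-only cultures of the same strain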; conditions: S. cerevisiae rad50 strain growth inhibition, hits give high values
Method in brief: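 DNA repair mutant yeast, compound exposure, growth read-out; inhibition is taken relative to vehicle.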

[6] = NCI Yeast Anticancer Drug Screen. Data for the mec2-1 strain (AID 157); conditions: S. cerevisiae mec2-1 strain, hits give high values
Method in brief: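 Strain: mec2-1 (DNA repair/cell cycle alteration). Compound exposure, then growth measured; inhibition expressed relative to vehicle.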

[7] = NCI Yeast Anticancer Drug Screen. Data for the rad14 strain (AID 159);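 also: 0% = growth of vehicle-treated control cultures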; conditions: S. cerevisiae rad14 strain growth inhibition, hits give high values
Method in brief: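 DNA repair-defective yeast, compound-exposed; % growth inhibition derived by comparison with vehicle-treated controls.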

[8] = NCI Yeast Anticancer Drug Screen. Data for the sgs1 mgt1 strain (AID 161);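 also: 0% = growth of cultures given vehicle only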; conditions: S. cerevisiae sgs1 mgt1 strain, hits give high values
Method in brief: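 Genetically altered yeast, compound exposure, growth inhibition relative to vehicle.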

[9] = NCI Yeast Anticancer Drug Screen. Data for the CLN2oe strain (AID 163);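 also: 0% = growth of vehicle-only control cultures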; conditions: S. cerevisiae CLN2oe strain, hits give high values
Method in brief: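 Growth of a genetically modified yeast strain is measured after compound exposure and compared with cultures given vehicle alone.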

[10] = NCI Yeast Anticancer Drug Screen. Data for the cln2 rad14 strain (AID 165);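 also: 0% = growth equal to vehicle treated cultures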; conditions: S. cerevisiae cln2 rad14 strain, hits give high values
Method in brief: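 Compounds are applied to the cln2 rad14 yeast strain, and growth is then compared with that of vehicle-treated cultures to give inhibition.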

[11] = NCI Yeast Anticancer Drug Screen. Data for the bub3 strain (AID 167); conditions: S. cerevisiae bub3 mutant strain, hits give high values
Method in brief: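 In this screen, a yeast mutant lacking normal mitotic checkpoint function is challenged with compound. Relative growth versus vehicle gives the inhibition value.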

[12] = NCI Yeast Anticancer Drug Screen. Data for the mlh1 strain (AID 171);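 also: 0% = growth of vehicle-treated control cultures of the same strain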; conditions: S. cerevisiae mlh1 strain growth inhibition, hits give high values
Method in brief: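 Growth of the mutant yeast strain after compound exposure, expressed as inhibition relative to vehicle-only controls.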

[13] = NCI Yeast Anticancer Drug Screen. Data for the sgs1 strain (AID 173);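 also: 0% = growth of vehicle-only control cultures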; conditions: S. cerevisiae sgs1 mutant, hits give high values
Method in brief: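 Growth of a yeast strain bearing a defined genetic alteration is measured after compound treatment. Inhibition is expressed relative to vehicle-only controls.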

[14] = NCI Yeast Anticancer Drug Screen. Data for the mlh1 rad18 strain (AID 175); conditions: S. cerevisiae mlh1 rad18 strain growth inhibition, hits give high values
Method in brief: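 Read-out is yeast growth inhibition, calculated against vehicle-only controls. The compound was applied to a strain engineered with DNA damage repair alterations.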

[15] = NCI Yeast Anticancer Drug Screen. Data for the rad18 strain (AID 177); conditions: S. cerevisiae rad18 mutant growth inhibition, hits give high values
Method in brief: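 Growth of the mutant yeast strain after compound exposure, normalised to vehicle-only cultures.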

[16] = NCI Yeast Anticancer Drug Screen. Data for the wt2 strain (AID 169);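 also: 0% = growth of vehicle-treated yeast cultures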; conditions: S. cerevisiae wt2 strain growth inhibition, hits give high values
Method in brief: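 This strain belongs to a panel of yeast strains with defined genetic alterations in DNA damage repair or cell cycle control. Compounds are applied, and growth inhibition is measured against vehicle-treated cultures.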

[17] = at 5.0 µM (retest, dose inferred, filed as 0.5)
[18] = at 50.0 µM (retest, dose inferred, filed as 5.0)

Measured: growth inhibition

Cc1cccc2c1nc1ccc(Cl)cc1[n+]2C
active: [1]; at 11.0 µM 79% | [1]; at 33.0 µM 98% | [1]; at 100.0 µM 97% | [2]; at 33.0 µM 97% | [2]; at 100.0 µM 96% | [3]; at 33.0 µM 93% | [3]; at 100.0 µM 95% | [4]; at 33.0 µM 98% | [4]; at 100.0 µM 98% | [5]; at 11.0 µM 84% | [5]; at 33.0 µM 96% | [5]; [18] 96% | [5]; at 50.0 µM 98% | [5]; at 100.0 µM 97% | [6]; at 11.0 µM 85% | [6]; at 33.0 µM 96% | [6]; [18] 96% | [6]; at 50.0 µM 98.8% | [6]; at 100.0 µM 97% | [7]; at 33.0 µM 97% | [7]; at 100.0 µM 97% | [8]; [18] 97% | [8]; at 50.0 µM 98.8% | [9]; at 11.0 µM 89% | [9]; at 33.0 µM 96% | [9]; at 100.0 µM 95% | [10]; [18] 95% | [10]; at 50.0 µM 96.5% | [11]; at 11.0 µM 82% | [11]; at 33.0 µM 95% | [11]; [18] 94% | [11]; at 50.0 µM 98% | [11]; at 100.0 µM 96% | [12]; at 11.0 µM 82% | [12]; at 33.0 µM 97% | [12]; at 100.0 µM 97% | [13]; at 11.0 µM 89% | [13]; at 33.0 µM 97% | [13]; at 100.0 µM 97% | [14]; [18] 95% | [14]; at 50.0 µM 98.3% | [15]; at 11.0 µM 91% | [15]; at 33.0 µM 97% | [15]; at 100.0 µM 96%
inactive: [1]; at 1.2 µM 0% | [1]; at 3.7 µM 9% | [2]; at 1.2 µM -1% | [2]; at 3.7 µM 4% | [2]; at 11.0 µM 41% | [3]; at 1.2 µM -4% | [3]; at 3.7 µM 4% | [3]; at 11.0 µM 64% | [4]; at 1.2 µM 0% | [4]; at 3.7 µM 7% | [4]; at 11.0 µM 59% | [5]; at 1.2 µM 2% | [5]; at 3.7 µM 9% | [5]; [17] 11% | [6]; at 1.2 µM 1% | [6]; at 3.7 µM 18% | [6]; [17] 3% | [7]; at 1.2 µM 2% | [7]; at 3.7 µM 8% | [7]; at 11.0 µM 57% | [8]; [17] 26% | [9]; at 1.2 µM -5% | [9]; at 3.7 µM -4% | [10]; [17] 4% | [11]; at 1.2 µM 0% | [11]; at 3.7 µM 10% | [11]; [17] 0% | [12]; at 1.2 µM -3% | [12]; at 3.7 µM 7% | [13]; at 1.2 µM 3% | [13]; at 3.7 µM 13% | [14]; [17] 25% | [15]; at 1.2 µM 25% | [15]; at 3.7 µM 62%

Cc1cc2c(cc1C)[n+]([O-])c(-c1nc3ccccc3s1)c(N)[n+]2[O-]
inactive: [1]; at 1.2 µM 2% | [1]; at 3.7 µM 10% | [1]; at 11.0 µM 20% | [1]; at 33.0 µM 35% | [2]; at 1.2 µM 10% | [2]; at 3.7 µM 13% | [2]; at 11.0 µM 17% | [2]; at 33.0 µM 20% | [2]; at 100.0 µM 25% | [3]; at 1.2 µM 1% | [3]; at 3.7 µM 15% | [3]; at 11.0 µM 44% | [4]; at 1.2 µM 11% | [4]; at 3.7 µM 18% | [4]; at 11.0 µM 23% | [4]; at 33.0 µM 40% | [5]; at 1.2 µM 0% | [5]; at 3.7 µM 10% | [5]; [17] 3% | [5]; at 11.0 µM 23% | [5]; at 33.0 µM 40% | [5]; [18] 58% | [6]; at 1.2 µM 11% | [6]; at 3.7 µM 21% | [6]; [17] 23% | [6]; at 11.0 µM 26% | [6]; at 33.0 µM 37% | [7]; at 1.2 µM 1% | [7]; at 3.7 µM 14% | [7]; at 11.0 µM 22% | [7]; at 33.0 µM 29% | [8]; [17] 28% | [9]; at 1.2 µM -1% | [9]; at 3.7 µM 5% | [9]; at 11.0 µM 18% | [9]; at 33.0 µM 10% | [9]; at 100.0 µM 25% | [10]; [17] 2% | [10]; [18] 41% | [11]; at 1.2 µM 11% | [11]; at 3.7 µM 32% | [11]; [17] 47% | [11]; at 11.0 µM 46% | [11]; at 33.0 µM 53% | [16]; at 1.2 µM 14% | [16]; at 3.7 µM 18% | [16]; at 11.0 µM 18% | [16]; at 33.0 µM 21% | [16]; at 100.0 µM 58% | [12]; at 1.2 µM 6% | [12]; at 3.7 µM 14% | [12]; at 11.0 µM 17% | [12]; at 33.0 µM 20% | [12]; at 100.0 µM 55% | [14]; [17] 33% | [15]; at 1.2 µM 4% | [15]; at 3.7 µM 20% | [15]; at 11.0 µM 36% | [15]; at 33.0 µM 63%
active: [1]; at 100.0 µM 88% | [3]; at 33.0 µM 82% | [3]; at 100.0 µM 97% | [4]; at 100.0 µM 94% | [5]; at 50.0 µM 87.8% | [5]; at 100.0 µM 93% | [6]; [18] 79% | [6]; at 50.0 µM 76% | [6]; at 100.0 µM 97% | [7]; at 100.0 µM 85% | [8]; [18] 89% | [8]; at 50.0 µM 80.6% | [10]; at 50.0 µM 81.5% | [11]; [18] 92% | [11]; at 50.0 µM 93.7% | [11]; at 100.0 µM 96% | [14]; [18] 90% | [14]; at 50.0 µM 94.9% | [15]; at 100.0 µM 91%

Source: PubChem BioAssay (NCI)
